We go through 18 compounds from article PMC4552634, “A New Set of Chemical Starting Points with Plasmodium falciparum Transmission-Blocking Potential for Antimalarial Drug Discovery” (PLoS ONE, 2015).

A word on the % Inhibition: it is the relative decrease from the control value, in per cent.

In all, about 13,000 compounds went through this assay and about 3,200 (25%) showed an effect of 50% or more. The list shows a part of the results.

In the experiment the test system is P. falciparum stage V gametocytes. On the set-up: BacTiter-Glo ATP luminescence viability of purified stage V gametocytes in 384-well plates, per cent inhibition versus DMSO. Particulars: 48 h, 5 µM; inhibitor.
As to `CCc1cn2c3c(cc(C(=O)N[C@@H](Cc4ccccc4)[C@H](O)CNC4CCC4)cc13)N(C)S(=O)(=O)CC2` [TCMDC-135674], the “% Inhibition” value is 32.1%. The value for `Cc1cc(OCCCN2CCCCC2)ccc1NC(=O)COc1ccc(Cl)cc1C(=O)c1cc(Cl)cc(C#N)c1` [TCMDC-134725] was 48.49%; that for `N#Cc1ccc(CN2CCC(Oc3ccc(NC(=O)c4cccs4)cc3Cl)CC2)cc1` [TCMDC-133955] was 10.06%. With `O=C(NC1CCN(CC2(c3ccc(Cl)cc3)CCC2)CC1)c1cscn1` [TCMDC-124829] the figure was 62.42%; with `FC(F)(F)c1ccc2[nH]c(-c3ccc(-c4ccc(CNCc5cnn(-c6ccccc6)n5)cc4)s3)nc2c1.O=C(O)C(F)(F)F` [TCMDC-132975], -22.66%. The value for `Cn1cncc1C(=O)Nc1cccc(-c2ccc(-c3nc4ccccc4[nH]3)s2)c1` [TCMDC-137055] was 40.39%; that for `COc1nc(-n2ccc(=N)cc2)nc2ccccc12` [TCMDC-131303] was 8.489%; that for `CN(C)CCCNCc1ccc(-c2ccc(CNCCOc3ccccc3)cc2)cc1` [TCMDC-141457] was 91.94%. `COc1ccc(CNC2CCN(C)CC2)cc1-c1ccc(S(=O)(=O)NCCc2ccccn2)c(C)c1` [TCMDC-132271]: the “% Inhibition” value is 72.47%. With `CN(C(=O)/C=C/c1c(Cl)cccc1Cl)C1CCN(CCCCCNC(=O)/C=C/c2ccc(Cl)c(Cl)c2)CC1` [TCMDC-139995] the figure was -22.04%.

With `CCOc1ccccc1C(=O)Nc1cccc(-c2nc3ncccn3c2C)c1` [TCMDC-124461], the “% Inhibition” value is 18.92%. With `CCCCCCCc1cc(=O)c2ccccc2[nH]1` [TCMDC-132026] the figure was 46.19%. The value for `CC(Oc1ccc(Cl)cc1)C(=O)Nc1cc(C(F)(F)F)ccc1-n1cncn1` (stereo not drawn) [TCMDC-125023] was 17.82%; that for `COc1ccc(CCNCCCCCCNCCc2ccc(OC)c(OC)c2Cl)c(Cl)c1OC` [TCMDC-131261] was 103.5%. For the compound `COc1ccc(N2CCN(CCCCNC(=O)c3ccc(NC(=O)c4ccc(Cl)cc4)cc3)CC2)c(C)c1` [TCMDC-138431], the “% Inhibition” value is given as -16.53%. On to `Cc1nc(N)nc(N)c1-c1ccc(Cl)cc1` [TCMDC-138984], for which the “% Inhibition” value turned out to be -0.9845%.

For the compound `O=C(Nc1ccc(-c2cccc(-c3nc4ccc(C(F)(F)F)cc4[nH]3)c2)cc1)c1csnn1` [TCMDC-136903], the “% Inhibition” value was -25.31%. With `Clc1ccc2nc(-c3cccnc3)[nH]c2c1` [TCMDC-142012] the figure was 6.492%.
